From PubChem BioAssay AID1851 (National Center for Advancing Translational Sciences (NCATS), 2009) come the findings set out here.

Structures are written as SMILES. “And” between values parts separate entries of the source, which are not always exact repeats. Identical values can stand only once. Among all 16,000 compounds or so, about 4,000 (25%) were called active. Roughly 26% stayed inconclusive and do not appear here. Calls come from the whole dose curve; as a rule, active = well fitted curve in the direction sought with a large enough effect; inconclusive = small, poorly fitted or top-dose-only effect, or effect the other way; inactive = no such curve, though single readings can be large or run the other way. A selection follows. Where a structure was tested more than once in an assay, its records may differ in their call. Square brackets hold non-standard residues; d marks the D form. Peptide text beside a SMILES is read from it.
% is set by controls: 0 for no effect and ±100 for the full control effect.

Sequence of Cytochrome P450 2C9 (Homo sapiens) (P11712 whole entry, looked up): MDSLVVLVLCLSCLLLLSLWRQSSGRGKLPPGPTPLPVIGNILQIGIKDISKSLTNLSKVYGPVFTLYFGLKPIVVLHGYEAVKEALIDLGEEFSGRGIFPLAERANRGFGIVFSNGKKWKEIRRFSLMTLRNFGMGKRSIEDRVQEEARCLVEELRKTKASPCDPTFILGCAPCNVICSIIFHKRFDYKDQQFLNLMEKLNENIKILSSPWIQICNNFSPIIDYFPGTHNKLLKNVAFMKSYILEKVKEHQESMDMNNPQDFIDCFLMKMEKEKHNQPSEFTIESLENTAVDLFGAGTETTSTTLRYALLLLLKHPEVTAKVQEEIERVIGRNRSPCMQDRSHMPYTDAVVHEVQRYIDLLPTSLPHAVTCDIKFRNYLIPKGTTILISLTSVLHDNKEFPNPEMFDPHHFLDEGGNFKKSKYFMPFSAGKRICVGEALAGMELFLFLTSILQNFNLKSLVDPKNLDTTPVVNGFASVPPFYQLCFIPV

The experiment concerns the target Cytochrome P450 2C9 (Homo sapiens) (UniProt P11712). Briefly: Cytochrome panel assay with activity outcomes. As to conditions: recombinant CYP, pro-luciferin dealkylation, luminescence, p450-cyp2c9; series mostly up to 57.1 µM.
As for `CCOC(=O)N/N=C1/C[C@@H](O)[C@@H](O)[C@@H]2[C@@H]3C(=O)N(Cc4ccc5c(c4)OCO5)C(=O)[C@H]3CC[C@@H]12`, the activity, negative = inhibition is 1.72% [at 11.4 µM] (inactive).
With `NCC(=O)N[C@H](CO)C(=O)O` (H-Gly-[dS]-OH), the activity, negative = inhibition is 12.1% [at 11.4 µM] (inactive).
For `Nn1nnc2ccccc21`, the AC50 result is “inactive”.
As to `CC(C)C[C@H](NC(=O)[C@@H](O)[C@@H](N)Cc1ccccc1)C(=O)O`, the AC50 entry is “inactive”.
On to `CN(C)c1ncc2nc(-c3cc(F)cc(F)c3)c(=O)n(Cc3cccs3)c2n1`, for which the AC50 entry was “inactive”.
As for `C/C(=N\OC(=O)c1ccccc1)c1cc(-c2ccc(Cl)cc2)no1`, the AC50 entry was “inactive”.
For `COc1ccccc1-c1ccc2ncnc(NCc3cnc(C)cn3)c2c1`, the activity, negative = inhibition is -18.5% [at 2.29 µM] (inactive).
Same read-out and setting: the result for `Cc1ccccc1-c1nc(-n2ccnc2)c2ccccc2n1` reads -7.55% [at 2.29 µM] (inactive).
Turning to `Cc1cc2[nH]c(=O)c3ccccc3n2n1`, the AC50 result is “inactive”.
Turning to `NCCCCNCCCN`, the concentration at half-maximal activity (AC50) result is “inactive and 12.6 µM (active)”.
In the case of `CCCC(=O)N1c2ccccc2C(N(C(C)=O)c2ccccc2)CC1C` (stereo not given), the AC50 was 3.98 µM (active).
With `CCc1cc2c(nc1CC)CCN(CC/C(C)=N/OC[C@@H](O)[C@@H]1O[C@@H]3OC(C)(C)O[C@@H]3[C@H]1O)C2`, the activity, negative = inhibition is -13.5% [at 11.4 µM] (inactive).
For `O=S(=O)(O)[C@@H](CO)c1ccccc1` (tested in a mixture with another compound), the activity, negative = inhibition is -2.54% [at 11.4 µM] (inactive).
For `COCCNc1nc(-c2ccccc2CN(C)C)nc2ccccc12`, the activity, negative = inhibition was 1.68% [at 2.29 µM] (inactive).
For the molecule `Nc1ccccc1C(=O)/C=C\c1ccc2c(c1)OCO2`, the activity, negative = inhibition is -29.2% [at 11.4 µM] (inactive).
As to `CC(C)(C)C(=O)NC(Nc1cccc2cccnc12)C(Cl)(Cl)Cl` (stereo not given), the AC50 is 1.26 µM (active).
In the case of `CN(C)C(=O)c1ccc(-c2nc(NCc3ccccc3)c3ccccc3n2)cc1`, the activity, negative = inhibition was -4.46% [at 2.29 µM] (inactive).
As to `CCN(CC)CCOC(=O)c1c(C)n(C)c2ccc(OC)cc12`, the AC50 entry is “inactive”.
For the molecule `CCNc1ncc2nc(C)c(=O)n(C)c2n1`, the AC50 entry was “inactive”.
In the case of `C[C@@H]1O[C@@H](O)[C@@H](O)[C@H](O)[C@H]1O`, the activity, negative = inhibition is 0.774% [at 11.4 µM] (inactive).
Regarding `CN1CC[C@@]2(CCCN(C(=O)c3cccc(F)c3)C2)C1`, the AC50 result is “inactive”.
`O=c1c(-c2ccc(Cl)cc2)nc2cnc(N3CCNCC3)nc2n1Cc1ccc(F)cc1`: the AC50 is 25.1 µM (active).
Consider `C[C@H](CN(C)C)C(O)(c1ccccc1)c1ccccc1`, for which the activity, negative = inhibition was -5.45% [at 11.4 µM] (inactive).
For the molecule `CN(CC(=O)O/N=C(\N)c1ccccn1)S(=O)(=O)c1ccccc1`, the AC50 entry is “inactive”.
On to `CN[C@@H]1NC(=O)c2ccccc2N1Cc1ccc(F)cc1`, for which the activity, negative = inhibition was 4.34% [at 11.4 µM] (inactive).
For the molecule `CO[C@]1(NC(=O)CSCC#N)C(=O)N2C(C(=O)O)=C(CSc3nnnn3C)CS[C@H]21`, the AC50 entry is “inactive”.
For the molecule `CCCC1(C(=O)OC)C=C2C(=C(c3ccccc3)C(=O)C2C)CN1` (stereo not given), the AC50 was 5.01 µM (active).
Turning to `COCCNc1nc(-c2cccc(NS(C)(=O)=O)c2)nc2ccccc12`, the activity, negative = inhibition was 2.19% [at 2.29 µM] (inactive).
For `O=C1c2ccccc2NC(c2ccc(F)cc2)N1Cc1ccco1` (stereo not given), the AC50 was 3.16 µM (active).
For the molecule `COc1cc(C2C(C#N)=C(N)N(Nc3ccccc3)C3=C2C(=O)CC(C)(C)C3)ccc1OCc1cccc(F)c1` (stereo not given), the AC50 was 3.98 µM (active).
Consider `Nc1nc(N)c(CCCCc2ccccc2)c(N)n1`, for which the activity, negative = inhibition is 5.71% [at 11.4 µM] (inactive).
Regarding `Cc1cccc(C)c1NC(=O)C(c1ccc(Cl)cc1Cl)N1CCCCC1` (stereo not given), the AC50 is 14.1 µM (active).
Take `CNc1cc(N2CCCCCC2)ccc1[N+](=O)[O-]`: the AC50 is 6.31 µM (active).
`COc1ccc2oc(C(=O)c3ccccc3)c(N)c2c1`: the AC50 was 11.2 µM (active).
Take `CNc1ncnc2c1ncn2[C@@H]1O[C@H](CO)[C@@H](O)[C@@H]1O`: the AC50 entry was “inactive”.
Take `NC(N)=NC(=O)c1nc(Cl)c(N)nc1N`: the AC50 result was “inactive”.
Take `CC1CCc2c(C(=O)Nc3nccs3)csc2C1` (stereo not given): the AC50 is 3.16 µM (active).
With `CC1CCC(NC(=O)CC(C)(C)Cc2nc3ccccc3c(=O)[nH]2)CC1` (stereo not given), the AC50 was 3.55 µM (active).
Turning to `CSc1cc2c(cc1C(F)(F)F)N(C(=O)Nc1cccnc1)CC2`, the concentration at half-maximal activity (AC50) was 0.00631 µM (active).
Take `CN[C@@H]1[C@H](O[C@@H]2O[C@H](CO)[C@@H](N)[C@H](O)[C@@H]2O)O[C@H]2C[C@@H](N)[C@@H](O[C@H]3[C@@H](O)[C@H](O)[C@H](N)C[C@@H]3N)O[C@H]2[C@H]1O`: the activity, negative = inhibition is -2.58% [at 25.6 µM] (inactive).
Same read-out and setting: the result for `Cc1ncc(COP(=O)(O)O)c(C)c1O` reads 5.34% [at 11.4 µM] (inactive).
Take `Cc1cccc(CNc2ccnc(-c3ccoc3)n2)c1`: the activity, negative = inhibition is -14.6% [at 2.29 µM] (inactive).
Turning to `CC1=CC(=C2C(=O)c3ccccc3C2=O)C=C(C)O1`, the AC50 was 2.51 µM (active).
The same measure, in the same setting: the result for `COc1ccc2cc3cc(C(=O)NCc4ccccn4)oc3nc2c1` reads “inactive”; that for `O=C(Oc1ccccc1)N1CCC[C@@]2(CCN(c3ncccn3)C2)C1`, 10 µM (active); that for `COC(Cc1nnc(SC)n1-c1ccc(Cl)cc1)OC`, “inactive”.
As to `O=C(c1cnccn1)N1CCC2(CCCN(c3cccc(-c4ccccc4)c3)C2)CC1`, the AC50 was 20 µM (active).
`Cc1cc2c(=O)[nH]c(N)nc2nc1C`: the activity, negative = inhibition was 0.234% [at 11.4 µM] (inactive).
As to `COc1ccc(CC(=O)Nc2cccc(-c3nnc(-c4ccco4)o3)c2)cc1`, the half-maximal activity concentration (AC50) was 0.316 µM (active).
As to `COc1ccccc1CNCCCCCCNCCCCCCCCNCCCCCCNCc1ccccc1OC`, the AC50 result was “inactive”.
Turning to `C=CC[C@@H]1C=C[C@H](ON=C(C)C)[C@H](CO)O1`, the activity, negative = inhibition was 12% [at 11.4 µM] (inactive).
For the molecule `COc1cccc(-c2cc3nc(-c4ccccc4)cc(N4CCC5(CC4)OCCO5)n3n2)c1`, the AC50 was 2.82 µM (active).
For the molecule `COc1ccc(-n2c(=O)c(-c3cccc(C#N)c3)nc3cnc(N4CCNCC4)nc32)cc1`, the AC50 entry is “inactive”.
As to `CC(C)[C@H](CO)Nc1nc(Nc2ccc(C(=O)O)c(Cl)c2)c2ncn(C(C)C)c2n1`, the AC50 entry is “inactive”.
Take `COc1ncc2nc(-c3cn(C)c4ccccc34)c(=O)n(Cc3ccc(F)cc3)c2n1`: the AC50 result was “inactive”.
As for `COc1ccc(/C(O)=C2/C(=O)C(=O)N(Cc3cccnc3)C2c2ccco2)cc1OC` (stereo not given), the AC50 is 8.91 µM (active).
In the case of `COc1cccc(CC(C(=O)Nc2cc(C)ccc2C)c2nn[nH]n2)c1OC` (stereo not given), the AC50 result was “inactive”.
As for `O=c1cnc2cnc(Oc3ccccc3)nc2n1Cc1ccc(F)cc1`, the AC50 was 15.8 µM (active).
Turning to `CCCc1nc(SCC(=O)NNC(=O)C2CCCCC2)c2ccccc2n1`, the AC50 result is “inactive”.
Still for that read-out and setting: the result for `CCOC(=O)CSc1n[nH]c(-c2cccnc2)n1` reads “inactive”.
